Holding throughout (test): NCI-60 one-dose screen, 48 h (100 = growth as untreated, 0 = no growth, -100 = all killed)
Assay [1] deals with NCI-H23 lung. As to conditions: 10 µM unless noted.
Assay [2] has as its system NCI-H226 lung. As to conditions: 10 µM unless noted.
Assay [3] relates to NCI-H322M lung. As to conditions: 10 µM unless noted.
The test system of assay [4] is HOP-62 NSCLC. As to conditions: 10 µM unless noted.
Assay [5] deals with NCI-H460 lung. As to conditions: 10 µM unless noted.
The test system of assay [6] is HOP-92 NSCLC. As to conditions: 10 µM unless noted.
In assay [7] the test system is NCI-H522 lung. As to conditions: 10 µM unless noted.
For assay [8], the system named is A549/ATCC NSCLC. As to conditions: 10 µM unless noted.
For assay [9], the system named is 786-0 renal. As to conditions: 10 µM unless noted.
Assay [10] relates to COLO 205 colon. As to conditions: 10 µM unless noted.
In assay [11] the test system is DU-145 prostate. As to conditions: 10 µM unless noted.
In assay [12] the test system is K-562 leukemia. As to conditions: 10 µM unless noted.
Assay [13] relates to MALME-3M melanoma. As to conditions: 10 µM unless noted.
The subject of assay [14] is MDA-MB-231 breast. As to conditions: 10 µM unless noted.
Assay [15] relates to RXF 393 renal. As to conditions: 10 µM unless noted.
The subject of assay [16] is SF-268 CNS. As to conditions: 10 µM unless noted.
Assay [17] has as its system SF-295 CNS. As to conditions: 10 µM unless noted.
Assay [18] concerns SF-539 CNS. As to conditions: 10 µM unless noted.
For assay [19], the system named is UACC-257 melanoma. As to conditions: 10 µM.
Assay [20] has as its system M14 melanoma. As to conditions: 10 µM unless noted.

About 83,000 compounds went through this panel and 20% of them were active in at least one assay; those are over-represented in the sample as a whole.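 Percent growth is the endpoint: 0 to 100 indicates growth inhibition (40 means 60% inhibition), 0 means no net growth, and negative values indicate cell death.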 Values without a mark were called inactive. Activity calls are given as the source filed them. Rule for the calls: active = growth percent below 10; inactive = the rest.

Regarding `CNC(=O)c1cc(Oc2ccc3nc(NC(=O)c4ccc(CN5CCN(C)CC5)c(C(F)(F)F)c4)sc3c2)ccn1`, the growth was 51.8% in [1]; 72.7% in assay [2]; 94.5% in [3]; 73.5% in assay [4]; 53.2% in assay [5]; 44.1% in assay [6]. Besides, the growth is 79.3% in assay [7]; 66.4% in [8]; 22.3% in assay [9]; -29.9% (active) in [10]; 79.3% in [11]; 11.7% in [12]. For the same molecule, the growth was -5.19% (active) in assay [13]; 77.5% in assay [14]; 46.7% in assay [15]; 74.6% in [16]; 36% in assay [17]; 25% in [18]. For the same molecule, the growth was 20.4% in assay [19] and 0.73% (active) in assay [20].
Consider `Cc1cc(F)cc(NS(=O)(=O)c2ccc(-c3cnc(C4CC4)o3)cc2)c1`, for which the growth in assay [1] is 19.8%; in assay [2], 53.8%; in assay [3] it was 46.9%; in assay [4], 34.2%; in [5] it was 13.8%; in assay [6], 35.6%. The growth was 8.89% (active) in [7]; 27.8% in [8]; 47% in [9]; 1.45% (active) in assay [10]; 23.7% in assay [11]; 8.06% (active) in assay [12]. In addition, the growth was 59.2% in assay [13]; 30.5% in assay [14]; -3.39% (active) in assay [15]; 63.6% in assay [16]; -5.64% (active) in [17]; -1.6% (active) in assay [18]. For the same molecule, the results for the growth in [19] and in assay [20] were 59.1% and 19.5%, respectively.
As for `CCOC(=O)Nc1ccc(-c2nc(-c3cccc(O)c3)c(-c3ccnc(Br)c3)[nH]2)cc1`, the growth in assay [1] was 31%; in assay [2] it was 40.6%; in assay [3], 54.7%; in assay [4] it was 25.2%; in assay [5], 37.6%; in assay [6], 38.3%. Moreover, the growth was 25.1% in assay [7]; 16% in [8]; 20.5% in [9]; 43.6% in assay [10]; 57.7% in [11]; 12.5% in assay [12]. Besides, the growth in assay [13] is 32.4%; in assay [14] it was 39.3%; in assay [15] it was -9.56% (active); in assay [16] it was 39.9%; in assay [17], -14% (active); in assay [18], 38.2%. For the same molecule, the growth was 38.7% in assay [19] and 35.1% in assay [20].
Consider `COc1cc2cc(Oc3ccc(NC(=O)Nc4cccc(C(F)(F)F)c4)cc3)c(C)nc2cc1OCCN(C)C`, for which the growth in [1] was 91.2%; in [2], 104%; in [3] it was 117%; in [4], 105%; in [5] it was 99.9%; in [6], 74.7%. Further, the growth in assay [7] was 102%; in assay [8], 96.7%; in assay [9], 88.7%; in [10] it was 98.5%; in assay [11], 92.5%; in [12], 10% (active). Moreover, the growth in assay [13] was 84.7%; in [14], 98.1%; in assay [15], 75.9%; in [16], 107%; in [17] it was 81.1%; in [18] it was 92%. The figures for the growth in assay [19] and in assay [20] were 100% and 107%, respectively.
`CCC(=O)Nc1ccc(-c2nc(-c3cccc(O)c3)c(-c3ccnc(Br)c3)[nH]2)cc1`: the growth in [1] was 86%; in assay [2], 74.2%; in assay [3], 73.9%; in [4] it was 75%; in [5], 20.9%; in assay [6], 57.5%. The growth in assay [7] was 57.8%; in assay [8], 83.6%; in assay [9], 46.8%; in [10], 80.4%; in assay [11], 56%; in assay [12] it was 32.8%. For the same molecule, the growth is 59.8% in assay [13]; 71.8% in [14]; -4.84% (active) in [15]; 82.1% in [16]; 45.8% in [17]; 57.1% in assay [18]. Further, the growth was 64.1% in assay [19] and 66.7% in [20].
In the case of `CCN(CC)CCCC(C)NCC(=O)NC(c1ccc2c(c1)OCO2)c1cc(Cl)c2cccnc2c1O` (stereo not given), the growth in assay [1] was 41.7%; in assay [2] it was 41.2%; in assay [3] it was 35.2%; in [4], 21.6%; in assay [5], 8.77% (active); in assay [6] it was 35.9%. In addition, the growth in assay [7] is 37.4%; in [8], 24.1%; in assay [9], 7.03% (active); in [10], 17.6%; in [11], 44.2%; in [12], 10.6%. In addition, the growth is 5.27% (active) in assay [13]; 35.5% in assay [14]; 67.5% in assay [15]; 22.7% in assay [16]; -53.3% (active) in [17]; 6.63% (active) in assay [18]. The figures for the growth in assay [19] and in assay [20] were 76.6% and -9.39% (active), respectively.
With `CC(=O)Nc1ccc(C)c(Nc2cc(-c3ccc(-n4cccn4)cc3)[nH]n2)c1`, the growth is 67% in assay [1]; 57.9% in assay [2]; 83.8% in assay [3]; 51.7% in assay [4]; 27.6% in [5]; 113% in assay [6]. Further, the growth in assay [7] was 14.3%; in assay [8], 60.2%; in [9] it was 74.9%; in assay [10], 67.1%; in [11], 81.5%; in assay [12] it was 19%. Besides, the growth in assay [13] is 73.6%; in assay [14], 82.8%; in assay [15], 52.8%; in assay [16], 60.6%; in assay [17] it was 46.1%; in assay [18] it was 41.3%. Further, the growth was 64.4% in assay [19] and 19.2% in assay [20].
For `Cn1nc(Nc2ccccc2)c(C(=O)NN)c1N`, the growth in assay [1] was 100%; in assay [2], 92.5%; in assay [3] it was 97%; in assay [4] it was 99.8%; in assay [5], 107%; in assay [6], 111%. In addition, the growth in assay [7] is 96.9%; in assay [8], 98.3%; in [9] it was 109%; in [10], 104%; in assay [11] it was 106%; in assay [12], 108%. Besides, the growth in assay [13] was 90.9%; in [14], 93%; in assay [15] it was 109%; in assay [16] it was 103%; in [17], 103%; in assay [18], 96%. Further, the growth in [19] is 102%; in [20] it was 101%.

For the origin of these results see PubChem BioAssay (NCI).
